Source: PubChem (NMMLSC)
MEKK2wt PB1 HTS: raises or lowers MEK5 binding to wildtype human MEKK2 PB1 domain; Q9Y2U5; bead flow cytometry, Alexa488-MEK5 binding to MEKK2 WT; actives lie on both sides; binding response (% of control), % at 10 µM; 1.1% of 290,000 active; AID 1531; in the data active = binding response below about 67% or above about 130%
MEKK2mut PB1 HTS: signal of MEK5 binding to mutant human MEKK2 PB1 domain. 0.35% of 290,000 active. bead flow cytometry, Alexa488-MEK5 binding to MEKK2 mutant. percent response, % at 10 µM; in the data active = percent response above about 24%, passing the limit was not always enough
GRK2 aptamer HTS: blocks RNA aptamer binding to human GRK2 | P25098 | bead flow cytometry, FAM-aptamer displacement from GRK2 | inhibition of aptamer binding, % at 10 µM | 0.59% of 330,000 active | AID 488847;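 active = inhibition of aptamer binding above 40%, roughly 3 SD of noise, on plates passing a quality check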;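 also: median bead fluorescence of bound FAM aptamer so fluorescent compounds give negative values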
MEKK3 PB1 HTS: modulators (inhibitors or enhancers) of MEK5 binding to human MEKK3 PB1 domain | AID 1529 | 1.4% of 290,000 active | bead-based flow cytometry, Alexa488-MEK5 binding to MEKK3; actives lie on both sides; 0 = blocked by unlabeled MEK5, 100 = vehicle | binding response (% of control), % at 10 µM;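 active = binding response more than 3 SD above or below the average of its plate-row segment, actives on both sides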;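 also: Alexa488 bead fluorescence after subtracting the streptavidin-only scavenger bead signal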
Target sequence (Q99759 whole entry, looked up, the tested form may be a part): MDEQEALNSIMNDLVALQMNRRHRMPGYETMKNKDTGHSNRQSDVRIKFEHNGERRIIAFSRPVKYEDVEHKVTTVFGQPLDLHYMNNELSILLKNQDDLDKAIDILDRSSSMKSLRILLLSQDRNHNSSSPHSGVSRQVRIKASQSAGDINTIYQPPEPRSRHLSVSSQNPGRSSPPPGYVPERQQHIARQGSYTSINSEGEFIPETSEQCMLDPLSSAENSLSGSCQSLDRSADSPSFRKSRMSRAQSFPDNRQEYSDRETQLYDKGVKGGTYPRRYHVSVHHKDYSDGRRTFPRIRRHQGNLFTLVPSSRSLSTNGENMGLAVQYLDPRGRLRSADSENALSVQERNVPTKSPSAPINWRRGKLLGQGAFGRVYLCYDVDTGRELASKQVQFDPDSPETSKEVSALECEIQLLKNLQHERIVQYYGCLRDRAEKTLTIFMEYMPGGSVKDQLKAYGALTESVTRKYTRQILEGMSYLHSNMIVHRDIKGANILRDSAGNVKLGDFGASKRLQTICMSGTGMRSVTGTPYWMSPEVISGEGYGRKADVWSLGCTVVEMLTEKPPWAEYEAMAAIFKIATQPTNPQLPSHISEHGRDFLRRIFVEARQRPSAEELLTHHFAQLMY
MEKK2wt confirm: raises or lowers MEK5 binding to wildtype human MEKK2, retest | shares compounds with MEKK3 PB1 HTS | bead flow cytometry, Alexa488-MEK5 binding to MEKK2 WT; actives lie on both sides | binding response (% of control), % at 10 µM | 2.4% of 5,900 active | AID 1892; in the data active = binding response below about 16% or above about 210%; inactive = in between
MEKK2mut confirm: signal of MEK5 binding to mutant human MEKK2, retest | shares compounds with MEKK3 PB1 HTS | bead flow cytometry, Alexa488-MEK5 binding to MEKK2 mutant | percent response, % at 10 µM | 2% of 5,900 active | AID 1893; in the data active = percent response mostly above about 71%, no sharp cut-off; inactive = mostly below about 38%;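 also: higher means compound restores mutant binding toward wildtype level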
MEKK3 confirm: MEKK3-MEK5 PB1 inhibition, single concentration confirmation. bead flow cytometry, Alexa488-MEK5 binding to MEKK3; active compounds read low. 1.8% of 5,900 active. AID 1894. binding response (% of control), % at 10 µM. shares compounds with MEKK3 PB1 HTS;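 active = binding response below 72% of control, or above a set upper limit, though filed actives all read lower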;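 also: 100% = DMSO only wells and 0% = binding blocked by excess unlabeled MEK5; lower values mean stronger disruption of MEK5 binding to MEKK3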
* hit, by the source's call; x = no result shown; [ ] = remark or other dose. This is a sample that favours compounds with a hit; in the whole collection about 2.5% have one here.

SMILES	MEKK2wt PB1 HTS	MEKK2mut PB1 HTS	GRK2 aptamer HTS	MEKK3 PB1 HTS	MEKK2wt confirm	MEKK2mut confirm	MEKK3 confirm
OC1CCCN(Cc2ccc3ccc4cccc5ccc2c3c45)C1 (stereo not drawn)	140*	17	2	109	119	8	102
CCNC(=O)COC(=O)c1cccc(Br)c1	39*[inhibitor]	-13	1	38*[inhibitor]	102	-6	98
CC(NC(=O)C(C)(C)C)c1nc2ccccc2n1C (stereo not drawn)	0.0*[inhibitor]	-16	0	0.0*[inhibitor]	108	7	101
CCOc1cc(N2CCOCC2)c(OCC)cc1NC(=O)c1ccccc1	99	2	3	105	x	x	x
CCN1CCN(C(=S)Nc2cccc(Cl)c2)CC1	99	-7	0	100	x	x	x
COC(=O)Cc1[nH]n(-c2nc3ccccc3s2)c(=O)c1C(C)=O	102	7	3	109	x	x	x
Cc1ccc2nc(-c3ccccn3)cc(C(=O)NC(C)C(C)(C)C)c2c1 (stereo not drawn)	99	1	0	103	x	x	x
CCN(CC)C(=O)c1c([N+](=O)[O-])c(C(C)(C)C)nn1C	111	1	0	140*	104	1	106
Cc1cccc(C(C)C)c1NC(=O)CN(C)Cc1cccc(F)c1	102	0	0	101	x	x	x
COc1cc(C)ccc1OCc1cc(C(=O)N(Cc2nccn2C)C(C)C)no1	107	3	0	101	x	x	x
COc1cc2c(cc1NC(=O)c1ccc3c(c1)OCO3)oc1ccccc12	-5.0*[inhibitor]	-34	4	99	95	-4	99
C#CCOCCOCCOCCNc1nc(N2CCN(C(=O)[C@H]([C@@H](C)CC)n3cc([C@@H](N)Cc4ccc(O)cc4)nn3)CC2)nc(N2CCN(C(=O)[C@H](Cc3ccc(O)cc3)n3cc([C@@H](N)C(C)CC)nn3)CC2)n1 (stereo partly drawn)	191*	58*	0	109	140	12	106
Nn1c(SCC(=O)NCC2CCCO2)nnc1-c1ccc(OC(F)F)cc1 (stereo not drawn)	x	x	0	x	x	x	x
CC(C)(C)n1nnnc1C(c1cccnc1)N(Cc1ccccc1)Cc1cccs1 (stereo not drawn)	2.0*[inhibitor]	-21	0	2.0*[inhibitor]	101	-4	102
CCOC(=O)c1nc2ccccc2s1	2.0*[inhibitor]	-69	0	2.0*[inhibitor]	102	1	103
O=C(/C=C/N1CCN(Cc2ccccc2)CC1)C(F)(F)F	69	-15	0	62*[inhibitor]	102	1	103
N#Cc1cc(S(=O)(=O)c2ccccc2)c(N)[nH]c1=O	112	3	2	112	x	x	x
Oc1c(Br)cc(C=Nc2ccc3nc(-c4ccccc4)[nH]c3c2)c(O)c1Br	56*[inhibitor]	-26	4	88	78	-10	95
CCN(CC(=O)Nc1c(F)cccc1F)C(=O)c1cccnc1SC	104	9	0	102	x	x	x
COc1ccc(N2CCN(CCCNC(=O)Cn3c(=O)c4cccn4c4cccnc43)CC2)cc1	138*	11	0	102	143	29	99
COc1ccc(-c2csc3nc(C(C)(C)C)oc(=O)c23)cc1OC	98	-1	1	98	x	x	x
Cc1cccc2cc(CN(CCN3CCOCC3)C(=O)Nc3ccccc3F)c(=O)[nH]c12	112	1	1	132*	104	-4	101
Cc1cc(=O)[nH]c(SCCCOc2ccc3c(c2)CCC3)n1	105	1	0	106	x	x	x
Cc1cn([C@H]2C[C@H](O)[C@@H](COS(=O)(=O)O)O2)c(=O)[nH]c1=O	x	x	0	x	x	x	x
CC1(C)C(=O)Nc2ccccc2N1C(=O)COC(=O)Cc1c(F)cccc1Cl	x	x	2	x	x	x	x
SMILES	MEKK2wt PB1 HTS	MEKK2mut PB1 HTS	GRK2 aptamer HTS	MEKK3 PB1 HTS	MEKK2wt confirm	MEKK2mut confirm	MEKK3 confirm
COc1ccc(-c2nnc(SCc3nnc(-c4cccs4)o3)n2CC2CCCO2)cc1 (stereo not drawn)	91	-2	3	49*[inhibitor]	106	5	102
Cc1c(NC(=O)c2ccc3c(c2)OCO3)cccc1-c1nc2ccccc2o1	113	4	0	131*	108	13	111
Cc1cc(C(=O)NNC(=O)CCCCC(=O)NNC(=O)c2cc(C)[nH]n2)n[nH]1	101	-1	0	98	x	x	x
Cc1ccc(-c2csc(N(CCCN(C)C)C(=O)c3ccco3)n2)cc1	202*	30	0	114	183	49	107
Nc1ccc(S(=O)(=O)Nc2nccc(/C=C/c3ccccc3F)n2)cc1	116	0	1	134*	95	-3	97
CCC[C@@H]1C[C@@H](C(=O)NC(C(C)Cl)[C@H]2O[C@H](SC)[C@H](O)[C@@H](O)[C@H]2O)N(C)C1 (stereo partly drawn)	104	5	0	103	x	x	x
COc1ccc(-c2csc(N)n2)cc1F	97	-2	1	108	x	x	x
CC(C)(C)[C@H]1COC(=O)[C@H](NC(=O)OCC2c3ccccc3-c3ccccc32)C/C=C\C[C@@H](CC(=O)N[C@@H](CO)Cc2ccccc2)C(=O)N1	x	x	6	x	x	x	x
COc1ccccc1/C=C/C=N/n1c(-c2cc(C)[nH]n2)n[nH]c1=S	91	1	12	91	x	x	x
N#Cc1cccc(NC(=O)Cn2c3[n+](c4ccc(C(F)(F)F)cc42)CCCCC3)c1	117	0	0	69*[inhibitor]	111	6	98
c1ccc(CN2CCC(Nc3nc(-c4cccnc4)nc4ccccc34)CC2)cc1	144*	16	0	102	137	12	98
Cc1ccc(-n2c(C)cc(C3N=C(N)Nc4nc5ccccc5n43)c2C)c(C)c1 (stereo not drawn)	134*	28*	0	110	151	56	108
N=C1S/C(=C\c2ccccc2)C(=O)N1c1ccc(F)cc1	111	1	0	138*	99	-5	97
CC1CCCC(C)N1C(=O)CSc1nnc(COc2cccc3cccnc23)o1 (stereo not drawn)	88	-8	0	100	x	x	x
CC(=O)Nc1ccc(S(=O)(=O)NCCNc2ccccc2[N+](=O)[O-])cc1	112	0	1	128*	106	-2	106
CN(C)CCP(=O)(c1ccccc1)c1ccccc1	96	-1	0	96	x	x	x
CN(C)c1ccc(/C=C(\C#N)c2ccccn2)cc1	104	-2	0	99	x	x	x
CC(=O)Nc1ccc(S(=O)(=O)NCc2ccc3c(c2)cc(C)n3C)cc1	50*[inhibitor]	-14	8	70*[inhibitor]	90	-9	97
Cc1ccc2nc(SC(C(=O)Nc3ccc(F)cc3)c3ccccc3)[nH]c2c1 (stereo not drawn)	123	1	0	153*	88	5	103
